# Results published in PubChem BioAssay (NCI).
# Where “and” joins values, the source holds several entries; their conditions need not be identical. Equal values may be shown once. Compounds without any hit were thinned out: in the full panel of roughly 79,000, 15% have a hit. Values without a mark were called inactive. Calls of active or inactive are those of the source. Cut-off read from the data, not from the text of the source: active = growth inhibition above about 70%; inactive = the rest.
# What was measured:
# [1] = NCI Yeast Anticancer Drug Screen. Data for the wt1 strain (AID 149);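 note: 0% = growth of vehicle-treated wt1 cultures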; settings: S. cerevisiae wt1 strain (SPY 50644) growth inhibition, active compounds read high
# Outline: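 Yeast wt1 strain exposed to compounds; growth inhibition measured relative to vehicle-treated controls.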
# [2] = NCI Yeast Anticancer Drug Screen. Data for the rad50 strain (AID 155);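 note: 0% = growth of vehicle-only cultures of the same strain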; settings: S. cerevisiae rad50 strain growth inhibition, active compounds read high
# Outline: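 Yeast carrying a defined DNA repair defect were exposed to test compounds, and growth was compared with vehicle-treated controls to give percent inhibition.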
# [3] = NCI Yeast Anticancer Drug Screen. Data for the mec2-1 strain (AID 157); settings: S. cerevisiae mec2-1 strain, active compounds read high
# Outline: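 Cells of the genetically defined mec2-1 yeast strain are incubated with test compound. Inhibition of growth is calculated against vehicle-treated controls.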
# [4] = NCI Yeast Anticancer Drug Screen. Data for the rad14 strain (AID 159);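 note: 0% = growth of vehicle-treated control cultures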; settings: S. cerevisiae rad14 strain growth inhibition, active compounds read high
# Outline: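 Yeast cells carrying a defined DNA-repair defect were exposed to compounds, and growth inhibition was calculated relative to vehicle-treated control cultures.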
# [5] = NCI Yeast Anticancer Drug Screen. Data for the sgs1 mgt1 strain (AID 161);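 note: 0% = growth of cultures given vehicle only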; settings: S. cerevisiae sgs1 mgt1 strain, active compounds read high
# Outline: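 Genetically altered yeast, compound exposure, growth inhibition relative to vehicle.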
# [6] = NCI Yeast Anticancer Drug Screen. Data for the CLN2oe strain (AID 163);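 note: 0% = growth of vehicle-only control cultures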; settings: S. cerevisiae CLN2oe strain, active compounds read high
# Outline: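 Strain altered in cell-cycle control, incubated with compound; growth compared to solvent-treated controls.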
# [7] = NCI Yeast Anticancer Drug Screen. Data for the cln2 rad14 strain (AID 165);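 note: 0% = growth equal to vehicle treated cultures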; settings: S. cerevisiae cln2 rad14 strain, active compounds read high
# Outline: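 The screen exposed genetically defined yeast (cln2 rad14) to test compounds and scored growth inhibition relative to vehicle-treated controls.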
# [8] = NCI Yeast Anticancer Drug Screen. Data for the bub3 strain (AID 167); settings: S. cerevisiae bub3 mutant strain, active compounds read high
# Outline: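 Compounds were applied to a genetically altered yeast strain carrying a cell-cycle control defect. Growth inhibition was scored against vehicle-treated controls.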
# [9] = NCI Yeast Anticancer Drug Screen. Data for the wt2 strain (AID 169);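 note: 0% = growth of vehicle-treated yeast cultures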; settings: S. cerevisiae wt2 strain growth inhibition, active compounds read high
# Outline: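 Steps: yeast strain treated with compound; growth recorded; inhibition calculated relative to cultures given vehicle alone.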
# [10] = NCI Yeast Anticancer Drug Screen. Data for the mlh1 strain (AID 171);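 note: 0% = growth of vehicle-treated control cultures of the same strain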; settings: S. cerevisiae mlh1 strain growth inhibition, active compounds read high
# Outline: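 Yeast screen: mutant strain plus compound, growth scored against vehicle control wells.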
# [11] = NCI Yeast Anticancer Drug Screen. Data for the mlh1 rad18 strain (AID 175); settings: S. cerevisiae mlh1 rad18 strain growth inhibition, active compounds read high
# Outline: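 Compound-treated yeast growth, normalised to vehicle controls. Strain bears defined DNA repair mutations.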
# [12] = NCI Yeast Anticancer Drug Screen. Data for the rad18 strain (AID 177); settings: S. cerevisiae rad18 mutant growth inhibition, active compounds read high
# Outline: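 Inhibition values reflect reduced yeast growth compared with vehicle-treated controls, using a strain engineered with a DNA damage repair defect.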
# [13] = NCI Yeast Anticancer Drug Screen. Data for the rad50EPP+ strain (AID 151);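 note: 0% = growth of vehicle-treated control cultures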; settings: S. cerevisiae rad50 mutant strain, active compounds read high
# Outline: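 Strain rad50EPP+; compound exposure; % growth inhibition vs vehicle.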
# [14] = NCI Yeast Anticancer Drug Screen. Data for the mgt1 strain (AID 153); settings: S. cerevisiae mgt1 mutant growth inhibition, active compounds read high
# Outline: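 Read-out: yeast growth inhibition vs vehicle control. Strain mgt1, drawn from a panel altered in DNA damage repair or cell cycle control.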
# [15] = NCI Yeast Anticancer Drug Screen. Data for the sgs1 strain (AID 173);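 note: 0% = growth of vehicle-only control cultures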; settings: S. cerevisiae sgs1 mutant, active compounds read high
# Outline: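 Inhibition of yeast growth served as the measure. The mutant strain was treated with each compound, and growth was normalised to cultures receiving vehicle alone.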
# [16] = at 5.0 µM (retest, dose inferred, filed as 0.5)
# [17] = at 50.0 µM (retest, dose inferred, filed as 5.0)
compound,measurement,setting,value
COc1ccc2nc(N/N=C/c3sccc3C)cc(C)c2c1,growth inhibition,[1]; at 1.2 µM,-39%
same,growth inhibition,[1]; at 3.7 µM,-32%
same,growth inhibition,[1]; at 11.0 µM,-6%
same,growth inhibition,[1]; at 33.0 µM,96% (active)
same,growth inhibition,[1]; at 100.0 µM,95% (active)
same,growth inhibition,[2]; at 1.2 µM,-22%
same,growth inhibition,[2]; at 3.7 µM,-27%
same,growth inhibition,[2]; [16],4%
same,growth inhibition,[2]; at 11.0 µM,-12%
same,growth inhibition,[2]; at 33.0 µM,94% (active)
same,growth inhibition,[2]; [17],68%
same,growth inhibition,[2]; at 50.0 µM,85.5% (active)
same,growth inhibition,[2]; at 100.0 µM,94% (active)
same,growth inhibition,[3]; at 1.2 µM,-13%
same,growth inhibition,[3]; at 3.7 µM,4%
same,growth inhibition,[3]; [16],-10%
same,growth inhibition,[3]; at 11.0 µM,12%
same,growth inhibition,[3]; at 33.0 µM,96% (active)
same,growth inhibition,[3]; [17],56%
same,growth inhibition,[3]; at 50.0 µM,87.5% (active)
same,growth inhibition,[3]; at 100.0 µM,95% (active)
same,growth inhibition,[4]; at 1.2 µM,-50%
same,growth inhibition,[4]; at 3.7 µM,-19%
same,growth inhibition,[4]; at 11.0 µM,-21%
same,growth inhibition,[4]; at 33.0 µM,97% (active)
same,growth inhibition,[4]; at 100.0 µM,90% (active)
same,growth inhibition,[5]; [16],96% (active)
same,growth inhibition,[5]; [17],96% (active)
same,growth inhibition,[5]; at 50.0 µM,84.1% (active)
same,growth inhibition,[6]; at 1.2 µM,-2%
same,growth inhibition,[6]; at 3.7 µM,-6%
same,growth inhibition,[6]; at 11.0 µM,-1%
same,growth inhibition,[6]; at 33.0 µM,96% (active)
same,growth inhibition,[6]; at 100.0 µM,94% (active)
same,growth inhibition,[7]; [16],95% (active)
same,growth inhibition,[7]; [17],95% (active)
same,growth inhibition,[7]; at 50.0 µM,81% (active)
same,growth inhibition,[8]; at 1.2 µM,12%
same,growth inhibition,[8]; at 3.7 µM,14%
same,growth inhibition,[8]; [16],96% (active)
same,growth inhibition,[8]; at 11.0 µM,38%
same,growth inhibition,[8]; at 33.0 µM,98% (active)
same,growth inhibition,[8]; [17],98% (active)
same,growth inhibition,[8]; at 50.0 µM,86% (active)
same,growth inhibition,[8]; at 100.0 µM,96% (active)
same,growth inhibition,[9]; at 1.2 µM,18%
same,growth inhibition,[9]; at 3.7 µM,4%
same,growth inhibition,[9]; at 11.0 µM,27%
same,growth inhibition,[9]; at 33.0 µM,98% (active)
same,growth inhibition,[9]; at 100.0 µM,96% (active)
same,growth inhibition,[10]; at 1.2 µM,8%
same,growth inhibition,[10]; at 3.7 µM,-3%
same,growth inhibition,[10]; at 11.0 µM,35%
same,growth inhibition,[10]; at 33.0 µM,97% (active)
same,growth inhibition,[10]; at 100.0 µM,92% (active)
same,growth inhibition,[11]; [16],-5%
same,growth inhibition,[11]; [17],83% (active)
same,growth inhibition,[11]; at 50.0 µM,87.8% (active)
same,growth inhibition,[12]; at 1.2 µM,5%
same,growth inhibition,[12]; at 3.7 µM,16%
same,growth inhibition,[12]; at 11.0 µM,8%
same,growth inhibition,[12]; at 33.0 µM,98% (active)
same,growth inhibition,[12]; at 100.0 µM,96% (active)
N=c1oc2ccccc2cc1-c1nc2ccccc2[nH]1,growth inhibition,[13]; at 1.2 µM,30%
same,growth inhibition,[13]; at 3.7 µM,48%
same,growth inhibition,[13]; at 11.0 µM,58%
same,growth inhibition,[13]; at 33.0 µM,85% (active)
same,growth inhibition,[13]; at 100.0 µM,91% (active)
same,growth inhibition,[14]; at 1.2 µM,13%
same,growth inhibition,[14]; at 3.7 µM,11%
same,growth inhibition,[14]; at 11.0 µM,24%
same,growth inhibition,[14]; at 33.0 µM,43%
same,growth inhibition,[14]; at 100.0 µM,79% (active)
same,growth inhibition,[2]; at 1.2 µM,15%
same,growth inhibition,[2]; at 3.7 µM,18%
same,growth inhibition,[2]; [16],7%
same,growth inhibition,[2]; at 11.0 µM,31%
same,growth inhibition,[2]; at 33.0 µM,64%
same,growth inhibition,[2]; [17],85% (active)
same,growth inhibition,[2]; at 50.0 µM,70%
same,growth inhibition,[2]; at 100.0 µM,88% (active)
same,growth inhibition,[3]; at 1.2 µM,-6%
same,growth inhibition,[3]; at 3.7 µM,10%
same,growth inhibition,[3]; [16],2%
same,growth inhibition,[3]; at 11.0 µM,11%
same,growth inhibition,[3]; at 33.0 µM,26%
same,growth inhibition,[3]; [17],66%
same,growth inhibition,[3]; at 50.0 µM,31.8%
same,growth inhibition,[3]; at 100.0 µM,62%
same,growth inhibition,[4]; at 1.2 µM,5%
same,growth inhibition,[4]; at 3.7 µM,11%
same,growth inhibition,[4]; at 11.0 µM,25%
same,growth inhibition,[4]; at 33.0 µM,39%
same,growth inhibition,[4]; at 100.0 µM,88% (active)
same,growth inhibition,[5]; [16],13%
same,growth inhibition,[5]; [17],62%
same,growth inhibition,[5]; at 50.0 µM,47.8%
same,growth inhibition,[6]; at 1.2 µM,6%
same,growth inhibition,[6]; at 3.7 µM,-21%
same,growth inhibition,[6]; at 11.0 µM,12%
same,growth inhibition,[6]; at 33.0 µM,25%
same,growth inhibition,[6]; at 100.0 µM,47%
same,growth inhibition,[7]; [16],5%
same,growth inhibition,[7]; [17],27%
same,growth inhibition,[7]; at 50.0 µM,28.3%
same,growth inhibition,[8]; at 1.2 µM,-13%
same,growth inhibition,[8]; at 3.7 µM,-12%
same,growth inhibition,[8]; [16],23%
same,growth inhibition,[8]; at 11.0 µM,-3%
same,growth inhibition,[8]; at 33.0 µM,9%
same,growth inhibition,[8]; [17],56%
same,growth inhibition,[8]; at 50.0 µM,33.8%
same,growth inhibition,[8]; at 100.0 µM,57%
same,growth inhibition,[9]; at 1.2 µM,-31%
same,growth inhibition,[9]; at 3.7 µM,-29%
same,growth inhibition,[9]; at 11.0 µM,-13%
same,growth inhibition,[9]; at 33.0 µM,47%
same,growth inhibition,[9]; at 100.0 µM,80% (active)
same,growth inhibition,[10]; at 1.2 µM,0%
same,growth inhibition,[10]; at 3.7 µM,3%
same,growth inhibition,[10]; at 11.0 µM,17%
same,growth inhibition,[10]; at 33.0 µM,42%
same,growth inhibition,[10]; at 100.0 µM,82% (active)
same,growth inhibition,[15]; at 1.2 µM,15%
same,growth inhibition,[15]; at 3.7 µM,28%
same,growth inhibition,[15]; at 11.0 µM,41%
same,growth inhibition,[15]; at 33.0 µM,59%
same,growth inhibition,[15]; at 100.0 µM,82% (active)
same,growth inhibition,[11]; [16],6%
same,growth inhibition,[11]; [17],84% (active)
same,growth inhibition,[11]; at 50.0 µM,16.6%
OCC(O)C(O)C(O)C(O)c1nc2ccccc2[nH]1 (stereo unspecified),growth inhibition,[2]; [16],-2% and -4%
same,growth inhibition,[2]; [17],-1% and -19%
same,growth inhibition,[2]; at 50.0 µM,4% [middle of 5 runs]
same,growth inhibition,[3]; [16],-17% and -20%
same,growth inhibition,[3]; [17],-30%
same,growth inhibition,[3]; at 50.0 µM,0.75% [middle of 5 runs]
same,growth inhibition,[5]; [16],3% and -6%
same,growth inhibition,[5]; [17],1% and -14%
same,growth inhibition,[5]; at 50.0 µM,2% [middle of 5 runs]
same,growth inhibition,[7]; [16],0% and 2%
same,growth inhibition,[7]; [17],-1% and 14%
same,growth inhibition,[8]; [16],6% and -5%
same,growth inhibition,[8]; [17],12% and -1%
same,growth inhibition,[11]; [16],-1% and -11%
same,growth inhibition,[11]; [17],5% and 1%
